Tg IFNy HTS: T. gondii growth inhibition with IFN-gamma, primary screen, cell-based | Toxoplasma gondii growth in IFN-gamma-treated host cells; hits give low values | activity change, negative = inhibition, % (test concentration not listed) | hit rate 3.8% among 69,000 | AID 1259416, 2018; in the data active means activity change below about -70%, passing the limit was not always enough;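 further: host cells are HeLa cells infected with Toxoplasma gondii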
A number is an active result; 0 = inactive. Shown is part of a subset that was picked to be rich in hits.

SMILES	Tg IFNy HTS
COc1ccc(-c2nc(C)c(CCNC(=O)C(=O)Nc3ccccc3C)s2)cc1OC	-75.6
CC(C)(C)c1cc(C2=NNC(O)(C(F)(F)F)C2)c2c(c1)C(C)(C)CC2 (centres undefined)	-100
CC(=O)N[C@H]1C[C@@H](c2cc(=O)n3c4c(cccc24)CCC3)O[C@@H](C(C)C)C1	0
Cc1cc(C)n2nc(C(=O)N3CCCC4(C3)C(=O)Nc3ccccc34)cc2n1 (centres undefined)	0
CSc1ncccc1C(=O)Nc1ccc2c(c1)CCC(=O)N2	0
CC(CO)CN(Cc1ccccc1)CC1CC1 (centres undefined)	0
COc1ccc2c(c1)NC1(CCN(S(=O)(=O)c3ccc(NC(C)=O)cc3)CC1)c1cccn1-2	0
Cc1ccc(C(=O)Nc2ccc(-c3nc(Cn4nc(C)cc4C)c(C)o3)cc2)cc1	0
CCOc1ccccc1Nc1nc(-c2nnc(-c3ccc(OC)cc3)o2)nc2ccccc12	0
Cc1cc(-c2cc(NC3CCNCC3)nc3[nH]ccc23)c(=O)[nH]c1C	-85
COC(=O)c1c(NCc2cccnc2)c2cccc(Cl)c2[nH]c1=O	0
COc1cccc(C(=O)N2CCc3c([nH]c4ccccc34)C2c2ccc(Cl)cc2)c1 (centres undefined)	-99.5
C[C@@H]1CCCCO[C@@H](CN(C)S(=O)(=O)c2ccc(Cl)cc2)[C@H](C)CN([C@@H](C)CO)C(=O)c2cc(NC(=O)Nc3ccc(C(F)(F)F)cc3)ccc2O1	0
CCc1cc(CN(C)C(=O)c2cnc(-c3cccnc3)nc2)on1	0
CCOC1C2CCC1N(C(=O)CCc1ccccc1)CCO2 (centres undefined)	0
COc1ccc(OCC(=O)N2CCC[C@@H]2C(=O)NCCc2csc(-c3ccccc3)n2)cc1	0
CCN1c2cc(C)ccc2-n2cccc2C12CCN(C(=O)Nc1ccc(C)c(C)c1)CC2	-93.0
Cc1oc(-c2ccc(NC(=O)c3ccc(F)cc3)cc2)nc1Cn1cccn1	0
CC(C)(C)n1nc(-c2ccc(Cl)cc2)c2c(N)ncnc21	-90
COc1ccc(-c2nc3c(s2)CN(S(=O)(=O)c2cc(F)ccc2C)CC3)cc1OC	0
c1cncc(COC2CCN(Cc3cnc(-c4cccs4)nc3)CC2)c1	0
O=C(c1coc(COc2ccccc2F)n1)N1CCS(=O)(=O)CC1	0
O=S(=O)(Cc1ccc(F)cc1)Cc1noc(-c2ccc(F)cc2Cl)n1	0
COc1ccc2[nH]c(=O)c(CNc3c(C)cc[nH]c3=O)cc2c1	0
COc1ccc(-c2csc(C(N)=O)c2)cn1	0
SMILES	Tg IFNy HTS
Cn1nc(C(=O)Nc2ccc(N3CCCCC3)c(C(F)(F)F)c2)ccc1=O	0
COc1ccccc1C(=O)N1CCC2(CC1)Nc1ccc(Cl)cc1-n1cccc12	0
Cn1cc(C(CNC(=O)Nc2cccc(Br)c2)c2cccnc2)c2ccccc21 (centres undefined)	0
CC1CCN(S(=O)(=O)c2ccc3c(c2)CCC(=O)N3CC(=O)NCc2ccc(Cl)cc2)CC1	0
Cc1cc2c(SCC(=O)N3[C@@H]4CC[C@H]3CNC(=O)C4)ncnc2s1	0
OCCOCc1ncn2c1CN(Cc1ccncc1)CCC2	0
Cc1cccc(NC(=O)c2c(O)c3ccccc3[nH]c2=O)n1	0
Cc1cc(C)c2c(n1)sc1c(=O)n(N)c(C)nc12	0
Cc1nn(CC(=O)NCCCN2CCCC2=O)c(=O)c2nc(-c3ccccc3)sc12	0
O=C(C1COc2ccccc2O1)N(CCO)Cc1cccs1 (centres undefined)	0
CC1CCN(C(=O)c2csc(C(=O)NC3CC3)n2)CC1	0
COc1ccc(OC)c(CNc2nc(-c3nnc(-c4cccc(C)c4)o3)nc3ccccc23)c1	-93.3
COc1ccc(CN(C)C[C@@H]2OCCCC[C@@H](C)Oc3ccc(NC(=O)C4CCCCC4)cc3C(=O)N([C@H](C)CO)C[C@@H]2C)cc1	0
CCn1ncc2c1CN(S(=O)(=O)c1cn(C)cn1)CC2COC (centres undefined)	0
Cc1ccc(-c2cc(-c3ccccc3)nc(-n3nc(C)cc3C)n2)cc1	-104
Cc1onc(-c2ccccc2Cl)c1C(=O)Nc1sc2c(c1C#N)CCC2	0
CC1CN(S(=O)(=O)c2cccc(F)c2)CCC12CCC(C(=O)Nc1cccnc1)O2 (centres undefined)	0
Cc1c(CN2CCC3(CC2)C(=O)N(Cc2ccccn2)C(=O)N3Cc2ccccc2)cnn1C	0
Nc1cccc(C(=O)O)c1	0
O=C1N(Cc2ccccn2)C(=O)C2(CCN(CC3CC=CCC3)CC2)N1Cc1ccccc1 (centres undefined)	0
CNc1ncccc1CN1CCc2nc(N)c(C(=O)NCc3cccc(OC)c3)cc2C1	0
O=C(c1ccc(-c2cccs2)s1)c1ccc(F)cc1F	0
CCCS(=O)(=O)Nc1ccc(F)c(C(=O)c2c[nH]c3ncc(Cl)cc23)c1F	0
Cc1cccc(-c2cnc(-c3ccncc3)nc2C2CCN(C(=O)c3ccoc3)CC2)c1	0
COC(=O)c1c(NCc2ccc(SC)cc2)c2cccc(Cl)c2[nH]c1=O	-78.6
COc1ccc(S(=O)(=O)Nc2ccc3c(c2)C(=O)N([C@@H](C)CO)C[C@H](C)[C@@H](CN(C)S(=O)(=O)c2ccc(Cl)cc2)OCCCC[C@@H](C)O3)cc1	-113
O=C(Cc1ccc(O)cc1)NCCNC(=S)Nc1ccc(Cl)cc1	-96

High-throughput results (PubChem)
